Measured values reported in publication PMC7862700, “An all-to-all approach to the identification of sequence-specific readers for epigenetic DNA modifications on cytosine”.

Tests used:
Assay in all cases: DAPPL (digital affinity profiling via proximity ligation, sequencing); 10 mM Tris-HCl pH 7.5, 50 mM NaCl, 1 mM DTT, 4% glycerol, room temperature, 30 min; GST-TFs on glutathione beads, 16-mer random dsDNA library, 0.1% formaldehyde crosslink after washing; high values mean tight binding
FEV = target: T1, FEV (Homo sapiens, UniProt Q99581 1-238); settings: protein: recombinant; tags: N-terminal GST; dsDNA, one strand shown
T1 sequence: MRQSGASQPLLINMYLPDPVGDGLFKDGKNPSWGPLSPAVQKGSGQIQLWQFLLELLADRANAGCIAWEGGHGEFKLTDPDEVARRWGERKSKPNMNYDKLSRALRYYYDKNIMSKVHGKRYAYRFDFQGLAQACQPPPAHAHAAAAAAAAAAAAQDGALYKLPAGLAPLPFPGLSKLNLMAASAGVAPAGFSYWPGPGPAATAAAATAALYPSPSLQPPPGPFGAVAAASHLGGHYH
Procedure, shortened: (§1)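 The binding signal reported is, for every hexamer, its read frequency for a factor over its read frequency for the tag-only sample. Reads came from pools of yeast-expressed, GST-fused human transcription factors on glutathione beads, barcoded with DNA and mixed with that sample, which were incubated with 200 nmole of a random double-stranded 16-mer DNA library in Tris/NaCl/DTT/glycerol buffer at room temperature for 30 min. After washing, the pools were crosslinked with 0.1% formaldehyde, proximity-ligated with BsaI/T4 ligase for 1 h at 37 °C, PCR-amplified and sequenced on an Illumina NextSeq500.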

ETV5 = ETV5 (Homo sapiens, UniProt P41161 1-510); settings: protein: recombinant; tags: N-terminal GST; dsDNA, one strand shown
Procedure, shortened: as §1

HSF1 = HSF1 (Homo sapiens, UniProt Q00613 1-529); settings: protein: recombinant; tags: N-terminal GST; chain copies: 3; dsDNA, one strand shown
Procedure, shortened: as §1

SPIC = target: T2, SPIC (Homo sapiens, UniProt Q8N5J4 1-248); settings: protein: recombinant; tags: N-terminal GST; dsDNA, one strand shown
T2 sequence: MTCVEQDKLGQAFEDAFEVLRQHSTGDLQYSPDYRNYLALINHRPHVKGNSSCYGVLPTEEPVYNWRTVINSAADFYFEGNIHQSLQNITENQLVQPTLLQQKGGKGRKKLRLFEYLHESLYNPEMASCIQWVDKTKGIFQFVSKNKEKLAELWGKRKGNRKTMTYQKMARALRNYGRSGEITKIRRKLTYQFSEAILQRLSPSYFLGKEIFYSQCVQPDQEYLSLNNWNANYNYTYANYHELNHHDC
Procedure, shortened: as §1

ELF4 = ELF4 (Homo sapiens, UniProt Q99607 1-663); settings: protein: recombinant; tags: N-terminal GST; dsDNA, one strand shown
Procedure, shortened: as §1

ELK4 = target: T3, ELK4 (Homo sapiens, UniProt P28324-2 1-405); settings: protein: recombinant; tags: N-terminal GST; dsDNA, one strand shown
T3 sequence: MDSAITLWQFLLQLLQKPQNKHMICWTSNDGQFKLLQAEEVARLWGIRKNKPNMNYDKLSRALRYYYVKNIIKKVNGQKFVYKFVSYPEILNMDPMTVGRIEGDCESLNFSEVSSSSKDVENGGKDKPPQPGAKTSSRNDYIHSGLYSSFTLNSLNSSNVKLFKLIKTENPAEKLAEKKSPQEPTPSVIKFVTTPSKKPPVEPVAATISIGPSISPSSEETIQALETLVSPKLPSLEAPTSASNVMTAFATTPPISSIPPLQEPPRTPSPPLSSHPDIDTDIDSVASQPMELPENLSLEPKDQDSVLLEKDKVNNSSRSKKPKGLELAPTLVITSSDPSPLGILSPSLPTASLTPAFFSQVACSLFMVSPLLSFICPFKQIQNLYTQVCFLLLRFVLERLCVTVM
Procedure, shortened: as §1

ETV2 = target: T4, ETV2 (Homo sapiens, UniProt O00321 1-342); settings: protein: recombinant; tags: N-terminal GST; dsDNA, one strand shown
T4 sequence: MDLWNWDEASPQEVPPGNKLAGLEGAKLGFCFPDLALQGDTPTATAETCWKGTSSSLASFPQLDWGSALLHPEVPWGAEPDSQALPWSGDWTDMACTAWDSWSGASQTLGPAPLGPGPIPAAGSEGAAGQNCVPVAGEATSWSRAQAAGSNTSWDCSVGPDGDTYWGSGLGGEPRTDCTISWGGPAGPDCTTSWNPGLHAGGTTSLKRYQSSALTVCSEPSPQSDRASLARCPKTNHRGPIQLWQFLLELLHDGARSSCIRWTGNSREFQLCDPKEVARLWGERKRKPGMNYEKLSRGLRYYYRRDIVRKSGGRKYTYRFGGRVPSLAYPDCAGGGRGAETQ
Procedure, shortened: as §1

CRX = CRX (Homo sapiens, UniProt O43186 1-299); settings: protein: recombinant; tags: N-terminal GST; dsDNA, one strand shown
Procedure, shortened: as §1

ETV1 = ETV1 (Homo sapiens, UniProt P50549 1-477); settings: protein: recombinant; tags: N-terminal GST; dsDNA, one strand shown
Procedure, shortened: as §1

ERF = target: T5, ERF (Homo sapiens, UniProt P50548 1-548); settings: protein: recombinant; tags: N-terminal GST; dsDNA, one strand shown
T5 sequence: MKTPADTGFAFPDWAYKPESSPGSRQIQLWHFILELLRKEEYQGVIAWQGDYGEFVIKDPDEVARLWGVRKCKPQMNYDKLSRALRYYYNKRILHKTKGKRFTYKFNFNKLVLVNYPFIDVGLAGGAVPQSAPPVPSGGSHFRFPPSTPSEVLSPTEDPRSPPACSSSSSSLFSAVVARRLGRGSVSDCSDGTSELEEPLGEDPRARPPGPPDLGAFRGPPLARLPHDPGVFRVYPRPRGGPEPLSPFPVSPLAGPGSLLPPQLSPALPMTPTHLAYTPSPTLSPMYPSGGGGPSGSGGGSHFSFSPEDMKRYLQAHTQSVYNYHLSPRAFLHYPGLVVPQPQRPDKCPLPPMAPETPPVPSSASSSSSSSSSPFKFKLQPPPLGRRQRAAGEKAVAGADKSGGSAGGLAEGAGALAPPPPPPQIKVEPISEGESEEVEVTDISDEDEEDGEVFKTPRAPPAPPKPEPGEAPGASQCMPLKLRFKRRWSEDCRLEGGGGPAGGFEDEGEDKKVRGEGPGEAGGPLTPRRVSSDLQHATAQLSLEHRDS
Procedure, shortened: as §1

ETV3L = target: T6, ETV3L (Homo sapiens, UniProt Q6ZN32 1-361); settings: protein: recombinant; tags: N-terminal GST; dsDNA, one strand shown
T6 sequence: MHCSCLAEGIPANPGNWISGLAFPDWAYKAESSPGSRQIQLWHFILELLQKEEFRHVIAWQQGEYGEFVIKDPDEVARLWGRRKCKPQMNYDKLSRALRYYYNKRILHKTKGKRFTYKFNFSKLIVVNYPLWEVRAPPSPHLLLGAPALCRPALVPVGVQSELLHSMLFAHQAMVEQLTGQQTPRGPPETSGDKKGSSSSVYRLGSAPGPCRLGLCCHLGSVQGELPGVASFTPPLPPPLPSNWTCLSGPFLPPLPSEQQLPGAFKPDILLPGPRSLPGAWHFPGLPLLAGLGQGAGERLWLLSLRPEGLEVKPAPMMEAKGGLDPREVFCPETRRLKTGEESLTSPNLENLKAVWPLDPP
Procedure, shortened: as §1

ETS2 = target: T7, ETS2 (Homo sapiens, UniProt P15036 1-469); settings: protein: recombinant; tags: N-terminal GST; dsDNA, one strand shown
T7 sequence: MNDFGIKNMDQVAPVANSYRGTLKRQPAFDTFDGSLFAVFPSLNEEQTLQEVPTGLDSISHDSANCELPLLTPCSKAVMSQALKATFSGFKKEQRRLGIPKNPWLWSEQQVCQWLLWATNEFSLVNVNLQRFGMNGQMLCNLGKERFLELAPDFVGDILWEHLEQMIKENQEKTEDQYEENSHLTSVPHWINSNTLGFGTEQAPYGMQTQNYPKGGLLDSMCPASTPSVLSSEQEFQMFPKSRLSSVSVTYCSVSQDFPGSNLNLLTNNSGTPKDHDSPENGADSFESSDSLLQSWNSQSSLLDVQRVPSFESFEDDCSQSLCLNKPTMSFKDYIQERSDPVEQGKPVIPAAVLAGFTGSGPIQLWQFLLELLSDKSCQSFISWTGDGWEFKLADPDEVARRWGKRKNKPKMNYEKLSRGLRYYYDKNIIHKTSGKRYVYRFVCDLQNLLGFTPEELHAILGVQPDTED
Procedure, shortened: as §1

SPDEF = target: T8, SPDEF (Homo sapiens, UniProt O95238 1-335); settings: protein: recombinant; tags: N-terminal GST; dsDNA, one strand shown
T8 sequence: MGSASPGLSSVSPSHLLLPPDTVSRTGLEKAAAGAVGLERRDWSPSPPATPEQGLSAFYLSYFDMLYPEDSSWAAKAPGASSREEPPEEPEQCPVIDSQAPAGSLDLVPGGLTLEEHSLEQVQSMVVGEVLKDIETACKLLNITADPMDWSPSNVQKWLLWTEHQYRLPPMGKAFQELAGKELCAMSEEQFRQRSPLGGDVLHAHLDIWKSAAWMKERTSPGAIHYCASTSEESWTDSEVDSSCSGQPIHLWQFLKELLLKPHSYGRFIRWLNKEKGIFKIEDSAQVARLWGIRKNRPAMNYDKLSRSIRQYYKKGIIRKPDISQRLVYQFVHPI
Procedure, shortened: as §1

ELF5 = target: T9, ELF5 (Homo sapiens, UniProt Q9UKW6-2 1-255); settings: protein: recombinant; tags: N-terminal GST; dsDNA, one strand shown
T9 sequence: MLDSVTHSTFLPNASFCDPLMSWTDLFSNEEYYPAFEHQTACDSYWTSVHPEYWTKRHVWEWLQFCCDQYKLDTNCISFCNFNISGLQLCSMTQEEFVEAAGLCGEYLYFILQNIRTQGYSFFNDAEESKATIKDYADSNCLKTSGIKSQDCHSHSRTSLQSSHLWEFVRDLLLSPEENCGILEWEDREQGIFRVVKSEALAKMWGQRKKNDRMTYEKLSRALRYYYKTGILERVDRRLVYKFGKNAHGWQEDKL
Procedure, shortened: as §1

ETV3 = target: T10, ETV3 (Homo sapiens, UniProt P41162-2 1-143); settings: protein: recombinant; tags: N-terminal GST; dsDNA, one strand shown
T10 sequence: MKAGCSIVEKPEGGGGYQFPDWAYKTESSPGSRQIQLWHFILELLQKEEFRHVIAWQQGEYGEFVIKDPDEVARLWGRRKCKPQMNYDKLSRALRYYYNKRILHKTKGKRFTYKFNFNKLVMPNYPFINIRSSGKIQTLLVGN
Procedure, shortened: as §1

ETV6 = ETV6 (Homo sapiens, UniProt P41212 1-452); settings: protein: recombinant; tags: N-terminal GST; dsDNA, one strand shown
Procedure, shortened: as §1

Chain of ETV1 (P50549 whole entry): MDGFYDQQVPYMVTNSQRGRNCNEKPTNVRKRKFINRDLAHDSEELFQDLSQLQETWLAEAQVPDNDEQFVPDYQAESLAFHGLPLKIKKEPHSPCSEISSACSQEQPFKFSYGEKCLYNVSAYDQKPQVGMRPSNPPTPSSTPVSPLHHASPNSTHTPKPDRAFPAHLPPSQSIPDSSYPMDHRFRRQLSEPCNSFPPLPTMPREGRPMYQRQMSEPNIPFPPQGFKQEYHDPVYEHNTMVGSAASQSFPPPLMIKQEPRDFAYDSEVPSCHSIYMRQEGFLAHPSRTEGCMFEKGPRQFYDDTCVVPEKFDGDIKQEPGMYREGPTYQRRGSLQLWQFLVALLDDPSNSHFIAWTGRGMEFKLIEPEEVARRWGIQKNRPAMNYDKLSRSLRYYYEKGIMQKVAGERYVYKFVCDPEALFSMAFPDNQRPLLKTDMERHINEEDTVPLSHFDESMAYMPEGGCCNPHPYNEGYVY
Chain of HSF1 (Q00613 whole entry): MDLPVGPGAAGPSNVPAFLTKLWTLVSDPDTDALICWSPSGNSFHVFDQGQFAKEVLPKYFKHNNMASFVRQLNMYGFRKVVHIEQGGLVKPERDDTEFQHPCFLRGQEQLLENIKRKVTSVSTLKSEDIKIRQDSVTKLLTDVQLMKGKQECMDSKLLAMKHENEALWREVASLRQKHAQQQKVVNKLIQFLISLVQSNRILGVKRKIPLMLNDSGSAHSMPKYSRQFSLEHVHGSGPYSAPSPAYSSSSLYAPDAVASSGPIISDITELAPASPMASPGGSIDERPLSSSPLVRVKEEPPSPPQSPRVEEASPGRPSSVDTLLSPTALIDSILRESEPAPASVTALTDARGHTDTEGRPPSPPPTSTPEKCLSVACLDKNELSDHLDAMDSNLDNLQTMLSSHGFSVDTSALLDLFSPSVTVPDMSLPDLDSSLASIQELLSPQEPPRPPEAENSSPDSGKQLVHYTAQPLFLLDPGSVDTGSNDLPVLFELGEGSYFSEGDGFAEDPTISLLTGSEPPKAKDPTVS
Chain of ELF4 (Q99607 whole entry): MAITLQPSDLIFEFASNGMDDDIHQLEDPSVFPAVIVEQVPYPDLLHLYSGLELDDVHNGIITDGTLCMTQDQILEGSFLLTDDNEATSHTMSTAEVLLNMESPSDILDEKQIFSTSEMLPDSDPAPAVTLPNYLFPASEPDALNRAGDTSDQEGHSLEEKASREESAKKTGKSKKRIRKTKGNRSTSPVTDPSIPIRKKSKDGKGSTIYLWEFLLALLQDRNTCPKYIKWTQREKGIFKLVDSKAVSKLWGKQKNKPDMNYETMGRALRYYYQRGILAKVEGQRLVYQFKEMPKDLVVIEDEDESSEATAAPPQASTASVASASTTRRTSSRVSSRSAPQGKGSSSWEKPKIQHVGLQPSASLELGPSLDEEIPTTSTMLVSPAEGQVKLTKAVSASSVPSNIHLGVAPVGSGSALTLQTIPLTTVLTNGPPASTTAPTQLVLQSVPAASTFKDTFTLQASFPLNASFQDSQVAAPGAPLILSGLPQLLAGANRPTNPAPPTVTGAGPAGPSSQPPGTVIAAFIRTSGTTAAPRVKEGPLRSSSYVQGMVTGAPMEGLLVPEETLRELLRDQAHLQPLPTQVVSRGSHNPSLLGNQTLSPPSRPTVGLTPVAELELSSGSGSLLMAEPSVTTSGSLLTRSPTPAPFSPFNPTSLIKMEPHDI
Chain of CRX (O43186 whole entry): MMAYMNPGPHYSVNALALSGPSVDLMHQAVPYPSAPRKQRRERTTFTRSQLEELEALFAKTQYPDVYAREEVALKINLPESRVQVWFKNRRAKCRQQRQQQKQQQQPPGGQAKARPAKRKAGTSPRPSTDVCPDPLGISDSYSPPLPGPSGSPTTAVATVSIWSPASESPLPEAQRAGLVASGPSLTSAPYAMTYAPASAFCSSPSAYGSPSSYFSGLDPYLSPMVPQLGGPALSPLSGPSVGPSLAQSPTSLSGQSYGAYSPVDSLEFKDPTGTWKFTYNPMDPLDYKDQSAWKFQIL
Chain of ETV6 (P41212 whole entry): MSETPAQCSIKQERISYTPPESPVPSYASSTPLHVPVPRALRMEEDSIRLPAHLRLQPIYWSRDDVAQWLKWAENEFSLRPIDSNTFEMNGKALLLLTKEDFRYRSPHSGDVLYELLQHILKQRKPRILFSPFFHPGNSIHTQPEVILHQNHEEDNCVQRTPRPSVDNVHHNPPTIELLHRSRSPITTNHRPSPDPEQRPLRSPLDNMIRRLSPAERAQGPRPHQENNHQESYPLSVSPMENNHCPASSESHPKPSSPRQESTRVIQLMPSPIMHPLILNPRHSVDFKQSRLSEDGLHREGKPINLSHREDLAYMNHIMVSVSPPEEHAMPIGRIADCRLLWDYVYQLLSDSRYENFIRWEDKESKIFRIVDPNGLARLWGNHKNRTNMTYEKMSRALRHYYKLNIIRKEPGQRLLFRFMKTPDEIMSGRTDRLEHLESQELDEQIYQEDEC
Chain of ETV5 (P41161 whole entry): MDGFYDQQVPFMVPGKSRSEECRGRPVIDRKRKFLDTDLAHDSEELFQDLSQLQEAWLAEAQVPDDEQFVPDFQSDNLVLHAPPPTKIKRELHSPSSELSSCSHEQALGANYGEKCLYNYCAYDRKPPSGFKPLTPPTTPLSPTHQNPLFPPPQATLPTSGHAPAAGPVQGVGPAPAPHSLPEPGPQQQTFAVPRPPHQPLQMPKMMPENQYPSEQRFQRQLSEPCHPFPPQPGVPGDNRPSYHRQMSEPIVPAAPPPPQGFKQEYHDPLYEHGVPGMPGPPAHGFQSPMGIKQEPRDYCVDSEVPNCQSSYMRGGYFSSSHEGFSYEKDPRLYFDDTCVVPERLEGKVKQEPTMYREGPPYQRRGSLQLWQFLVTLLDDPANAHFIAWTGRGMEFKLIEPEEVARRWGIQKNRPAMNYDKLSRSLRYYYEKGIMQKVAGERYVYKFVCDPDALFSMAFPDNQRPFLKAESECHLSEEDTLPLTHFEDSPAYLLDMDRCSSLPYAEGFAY

For GATACT, the binding signal (FEV) was 1.1 fold enrichment (6-mer frequency, TF over GST control), the binding signal (ETV5) was 1.07 fold enrichment (6-mer frequency, TF over GST control) and the binding signal (HSF1) was 1.07 fold enrichment (6-mer frequency, TF over GST control). The binding signal (SPIC) was 1.05 fold enrichment (6-mer frequency, TF over GST control), the binding signal (ELF4) was 1.18 fold enrichment (6-mer frequency, TF over GST control) and the binding signal (ELK4) was 1.18 fold enrichment (6-mer frequency, TF over GST control). The binding signal (ETV2) was 1.02 fold enrichment (6-mer frequency, TF over GST control), the binding signal (CRX) was 1.07 fold enrichment (6-mer frequency, TF over GST control) and the binding signal (ETV1) was 1.1 fold enrichment (6-mer frequency, TF over GST control). For the same sequence, the binding signal (ERF) was 1.22 fold enrichment (6-mer frequency, TF over GST control), the binding signal (ETV3L) was 1.22 fold enrichment (6-mer frequency, TF over GST control) and the binding signal (ETS2) was 1.09 fold enrichment (6-mer frequency, TF over GST control). For the same sequence, the binding signal (SPDEF) was 1.17 fold enrichment (6-mer frequency, TF over GST control), the binding signal (ELF5) was 1.06 fold enrichment (6-mer frequency, TF over GST control) and the binding signal (ETV3) was 1.06 fold enrichment (6-mer frequency, TF over GST control). For the same sequence, the binding signal (ETV6) was 1.07 fold enrichment (6-mer frequency, TF over GST control).
